PubChem BioAssay (NCATS)
“And” between values parts separate entries of the source, which are not always exact repeats. Equal values may be shown once. The source made the active and inactive calls. Unless noted, calls come from the whole dose curve; as a rule, active = well fitted cell-killing curve with a large enough effect; inconclusive = small, poorly fitted or top-dose-only effect; inactive = flat fitted curve, though single readings scatter.

How the values were obtained:
[1] = Cell Viability - LYMP2-008 (AID 980); note: nearly all actives have a fitted effect of over 60% in size
Procedure, shortened: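 Human lymphoblastoid cells (2500/well) were plated, held 5 hr at 37 C, then exposed to compounds for 24 hr at 37 C in complete medium. Intracellular ATP was read by CellTiter-Glo luminescence; AC50 from Hill-fitted concentration-response.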

[2] = Cell Viability - LYMP2-012 (AID 982);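 note: cellular ATP by luciferase luminescence where a drop means cytotoxicity; cells exposed to compound for one day before reading; nearly all actives have a fitted effect of over 55% in size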
[3] = Cell Viability - LYMP2-014 (AID 983); note: series mostly up to about 92 µM; nearly all actives have a fitted effect of over 50% in size
Procedure, shortened: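 Human lymphoblastoid cells (2500/well) were pre-incubated 5 hr at 37 C, then exposed to compounds in complete medium for 24 hr at 37 C. Intracellular ATP was read by CellTiter-Glo luminescence after 30 min at room temperature; AC50 from Hill fits.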

[4] = Cell Viability - LYMP2-016 (AID 984); note: nearly all actives have a fitted effect of over 55% in size
Procedure, shortened: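 Concentration-dependent ATP depletion measured in LYMP2-016 lymphoblastoid cells, 24 h, 37 C; luciferase-based luminescent detection; Hill-equation AC50.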

[5] = Cell Viability - LYMP2-018 (AID 985);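 note: compound exposure lasted 24 hr at 37 °C; nearly all actives have a fitted effect of over 50% in size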
Procedure, shortened: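 Human lymphoblastoid cells (2500/well) were pre-incubated 5 hr at 37 C, then exposed to compounds for 24 hr at 37 C in complete medium. Viability was read as intracellular ATP by CellTiter-Glo luminescence; AC50 values came from Hill-equation fits.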

[6] = Cell Viability - LYMP2-020 (AID 986); note: series mostly up to about 92 µM; nearly all actives have a fitted effect of over 55% in size
Procedure, shortened: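 Human lymphoblastoid cells, 2500/well, were pre-incubated 5 hr at 37 C, then exposed to compounds for 24 hr at 37 C in complete medium. Intracellular ATP was read by CellTiter-Glo luminescence, and AC50 was derived by Hill fitting of concentration-response data.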

[7] = Cell Viability - LYMP2-024 (AID 988); note: nearly all actives have a fitted effect of over 60% in size
Procedure, shortened: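 Human lymphoblastoid cells (2500/well) in complete medium were preincubated 5 hr at 37 C, then exposed to compounds for 24 hr at 37 C. Intracellular ATP was read by CellTiter-Glo luminescence; AC50 from Hill-equation fits of concentration-response data.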

[8] = Cell Viability - LYMP2-026 (AID 989); note: nearly all actives have a fitted effect of over 50% in size
Procedure, shortened: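 Human lymphoblastoid cells (2500/well) in complete medium were preincubated 5 hr at 37 C, then exposed to compounds for 24 hr at 37 C. Cellular ATP was read by CellTiter-Glo luminescence; AC50 from Hill-equation fits of concentration-response data.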

[9] = Cell Viability - LYMP1-002 - Assay at 24 hr (AID 993)
Procedure, shortened: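 Human lymphoblastoid LYMP1-002 cells, 2500/well in complete medium, were treated with compounds for 24 h at 37 C; intracellular ATP was read by CellTiter-Glo luminescence. AC50 values came from Hill-equation fits of qHTS concentration-response data.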

[10] = qHTS Assay for Identification of Small Molecule Inducers of Hypoxia Response (AID 2120; active = well fitted curve in the direction sought with a large enough effect in the signal ratio, with a control signal flat, not every such curve was filed as active; inconclusive = small, poorly fitted or top-dose-only effect, or a change in a side signal; inactive = no such curve, though single readings can be large or run the other way; the % refers to the signal ratio)
Procedure, shortened: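 HRE-beta-lactamase reporter in CellSensor HRE-bla ME-180 cells, 2500 cells/well in Opti-MEM with 0.5% dialyzed FBS; compounds tested as titration series, 17 h at 37 degrees C. CCF4 substrate 2.5 h at room temperature; AC50 from 460/530 nm ratio.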

[11] = biological target: Estrogen receptor (Homo sapiens) (UniProt P03372); experiment: qHTS assay for small molecule antagonists of estrogen receptor alpha signaling (AID 588513; active = well fitted curve in the direction sought with a large enough effect in the signal ratio, with a control signal flat, not every such curve was filed as active; inconclusive = small, poorly fitted or top-dose-only effect, or effect the other way, or a change in a side signal; inactive = no such curve, though single readings can be large or run the other way; the % refers to the signal ratio; note: potency is the fitted concentration of half-maximal effect)
Estrogen receptor (Homo sapiens), sequence (P03372 whole entry, looked up): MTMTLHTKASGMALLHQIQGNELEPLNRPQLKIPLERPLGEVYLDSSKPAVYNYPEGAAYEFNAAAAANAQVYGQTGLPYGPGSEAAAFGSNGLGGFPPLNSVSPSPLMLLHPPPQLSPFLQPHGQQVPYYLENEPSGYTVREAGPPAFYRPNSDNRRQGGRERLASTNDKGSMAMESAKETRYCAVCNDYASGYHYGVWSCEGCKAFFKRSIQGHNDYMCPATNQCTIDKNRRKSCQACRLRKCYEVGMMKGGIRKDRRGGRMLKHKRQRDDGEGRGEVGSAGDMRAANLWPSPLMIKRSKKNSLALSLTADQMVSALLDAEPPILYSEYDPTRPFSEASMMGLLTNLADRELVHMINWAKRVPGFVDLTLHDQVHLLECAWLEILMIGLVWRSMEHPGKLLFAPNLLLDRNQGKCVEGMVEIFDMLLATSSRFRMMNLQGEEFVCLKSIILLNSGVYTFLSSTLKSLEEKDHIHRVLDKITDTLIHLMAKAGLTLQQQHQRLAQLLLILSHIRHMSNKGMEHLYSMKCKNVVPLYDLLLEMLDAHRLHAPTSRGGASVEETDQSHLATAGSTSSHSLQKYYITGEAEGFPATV
Procedure, shortened: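 Antagonist-mode qHTS in ER-alpha-UAS-bla HEK 293 cells: compound titration, 0.5nM estradiol for 18 h, CCF4 fluorescence, Hill-derived IC50.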

[12] = biological target: Estrogen receptor (Homo sapiens) (UniProt P03372); experiment: qHTS assay for small molecule agonists of estrogen receptor alpha signaling (AID 588514; calls by dose curve; note: potency is the fitted concentration of half-maximal effect; nearly all actives have a fitted effect of over 70% in size)
Procedure, shortened: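 ER-alpha-UAS-bla GripTite HEK 293 cells in medium with 2% charcoal/dextran-treated FBS were treated with compound titrations at 37 C for 18 hrs; beta-lactamase reporter read by CCF4 fluorescence after 2 hrs at RT.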

[13] = biological target: Androgen receptor (Homo sapiens) (UniProt P10275); experiment: qHTS assay for small molecule antagonists of androgen receptor signaling (AID 588516; active = well fitted curve in the direction sought with a large enough effect in the signal ratio, with a control signal flat, not every such curve was filed as active; inconclusive = small, poorly fitted or top-dose-only effect, or effect the other way, or a change in a side signal; inactive = no such curve, though single readings can be large or run the other way; the % refers to the signal ratio; note: potency is the fitted concentration of half-maximal effect)
Androgen receptor (Homo sapiens), sequence (P10275 whole entry, looked up): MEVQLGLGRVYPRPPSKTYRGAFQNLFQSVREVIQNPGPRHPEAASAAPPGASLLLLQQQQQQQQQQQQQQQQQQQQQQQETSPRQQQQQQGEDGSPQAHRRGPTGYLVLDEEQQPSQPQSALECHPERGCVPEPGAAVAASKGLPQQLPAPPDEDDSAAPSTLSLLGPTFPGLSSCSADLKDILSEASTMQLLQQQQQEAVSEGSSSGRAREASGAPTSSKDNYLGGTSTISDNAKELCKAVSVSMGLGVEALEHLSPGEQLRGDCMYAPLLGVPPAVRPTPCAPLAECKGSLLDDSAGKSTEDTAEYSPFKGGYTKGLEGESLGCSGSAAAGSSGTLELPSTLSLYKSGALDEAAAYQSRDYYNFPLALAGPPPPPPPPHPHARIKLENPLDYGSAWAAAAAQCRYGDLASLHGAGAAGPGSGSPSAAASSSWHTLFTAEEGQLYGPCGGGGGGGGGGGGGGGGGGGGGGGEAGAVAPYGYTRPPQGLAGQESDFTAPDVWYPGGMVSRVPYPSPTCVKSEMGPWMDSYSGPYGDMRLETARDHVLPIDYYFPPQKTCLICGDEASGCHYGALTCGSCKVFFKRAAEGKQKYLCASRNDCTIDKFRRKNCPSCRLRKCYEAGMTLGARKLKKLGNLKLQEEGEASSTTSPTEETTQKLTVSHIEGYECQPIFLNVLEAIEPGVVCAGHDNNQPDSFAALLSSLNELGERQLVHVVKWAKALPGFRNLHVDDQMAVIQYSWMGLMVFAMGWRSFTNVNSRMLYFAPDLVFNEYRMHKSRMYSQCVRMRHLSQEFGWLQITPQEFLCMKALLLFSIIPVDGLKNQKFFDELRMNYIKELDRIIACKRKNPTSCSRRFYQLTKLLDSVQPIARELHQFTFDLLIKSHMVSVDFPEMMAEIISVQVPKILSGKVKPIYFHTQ
Procedure, shortened: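 Compounds tested in titration against 10 nM R1881 in AR-responsive bla reporter HEK 293 cells; CCF4 fluorescence (460/530 nm) after 16 h exposure gave IC50 and efficacy.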

[14] = biological target: Peroxisome proliferator-activated receptor gamma (Homo sapiens) (UniProt P37231); experiment: qHTS assay for small molecule agonists of peroxisome proliferator-activated receptor gamma signaling (AID 588536; active = well fitted curve in the direction sought with a large enough effect in the signal ratio, with a control signal flat, not every such curve was filed as active; inconclusive = small, poorly fitted or top-dose-only effect, or effect the other way, or a change in a side signal; inactive = no such curve, though single readings can be large or run the other way; the % refers to the signal ratio)
Peroxisome proliferator-activated receptor gamma (Homo sapiens), sequence (P37231 whole entry, looked up): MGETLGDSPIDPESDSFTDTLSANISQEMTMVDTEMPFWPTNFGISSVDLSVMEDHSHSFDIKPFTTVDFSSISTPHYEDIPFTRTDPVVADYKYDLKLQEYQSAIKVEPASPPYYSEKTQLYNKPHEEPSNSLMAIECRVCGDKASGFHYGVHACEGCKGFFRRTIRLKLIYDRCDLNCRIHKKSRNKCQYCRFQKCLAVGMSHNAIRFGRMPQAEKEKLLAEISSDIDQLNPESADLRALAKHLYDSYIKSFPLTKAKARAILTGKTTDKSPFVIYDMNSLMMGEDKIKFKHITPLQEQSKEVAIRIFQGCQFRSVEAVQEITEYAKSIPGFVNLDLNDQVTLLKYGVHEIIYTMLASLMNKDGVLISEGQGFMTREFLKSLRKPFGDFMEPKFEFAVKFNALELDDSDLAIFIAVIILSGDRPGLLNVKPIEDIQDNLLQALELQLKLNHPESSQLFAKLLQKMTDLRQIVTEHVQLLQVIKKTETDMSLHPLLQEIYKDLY
Procedure, shortened: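 GeneBLAzer PPAR-gamma-UAS-bla HEK293 cells in 1% charcoal/dextran-treated FBS medium were treated 16 h at 37 C with compounds. Beta-lactamase activity was read by CCF4 ratio (460/530 nm). Response was normalized to 2 uM rosiglitazone (100%) and DMSO, then Hill-fitted for EC50 and efficacy.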

[15] = biological target: Peroxisome proliferator-activated receptor gamma (Homo sapiens) (UniProt P37231); experiment: qHTS assay for small molecule antagonists of peroxisome proliferator-activated receptor gamma signaling (AID 588537; active = well fitted inhibition curve with a large enough effect in the signal ratio, with a control signal flat, not every such curve was filed as active; inconclusive = small, poorly fitted or top-dose-only effect, or effect the other way, or a change in a side signal; the % refers to the signal ratio;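 note: reporter cells co-stimulated with 50 nM rosiglitazone agonist during compound treatment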)
Procedure, shortened: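 Inhibitors of agonist-stimulated UAS-bla reporter activity were sought in HEK293 cells; rosiglitazone (50 nM) defined full signal and DMSO baseline. Curves fitted to Hill model gave IC50 and efficacy.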

[16] = qHTS assay for small molecule agonists of retinoid X receptor alpha signaling (AID 588544; calls by dose curve); conditions: HEK293T RXRa-UAS-bla, beta-lactamase reporter, 18 h; 530 nm emission
[17] = biological target: Retinoic acid receptor RXR-alpha (Homo sapiens) (UniProt P19793); experiment: as above
Retinoic acid receptor RXR-alpha (Homo sapiens), sequence (P19793 whole entry, looked up): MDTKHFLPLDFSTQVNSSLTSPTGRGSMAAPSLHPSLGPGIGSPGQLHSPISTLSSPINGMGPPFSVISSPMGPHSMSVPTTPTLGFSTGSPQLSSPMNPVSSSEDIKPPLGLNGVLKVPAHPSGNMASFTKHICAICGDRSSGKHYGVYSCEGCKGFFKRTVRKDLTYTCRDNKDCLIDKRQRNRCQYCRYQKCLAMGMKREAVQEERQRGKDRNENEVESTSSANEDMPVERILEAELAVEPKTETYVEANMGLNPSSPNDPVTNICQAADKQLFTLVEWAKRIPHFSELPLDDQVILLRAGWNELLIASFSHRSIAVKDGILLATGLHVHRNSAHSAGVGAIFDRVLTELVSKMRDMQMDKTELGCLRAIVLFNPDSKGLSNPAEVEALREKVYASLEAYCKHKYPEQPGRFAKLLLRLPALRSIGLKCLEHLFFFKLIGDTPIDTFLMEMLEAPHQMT

[18] = biological target: Thyroid hormone receptor beta (Homo sapiens) (UniProt P10828); experiment: qHTS assay for small molecule agonists of thyroid hormone receptor beta signaling (AID 588545; calls by dose curve)
Thyroid hormone receptor beta (Homo sapiens), sequence (P10828 whole entry, looked up): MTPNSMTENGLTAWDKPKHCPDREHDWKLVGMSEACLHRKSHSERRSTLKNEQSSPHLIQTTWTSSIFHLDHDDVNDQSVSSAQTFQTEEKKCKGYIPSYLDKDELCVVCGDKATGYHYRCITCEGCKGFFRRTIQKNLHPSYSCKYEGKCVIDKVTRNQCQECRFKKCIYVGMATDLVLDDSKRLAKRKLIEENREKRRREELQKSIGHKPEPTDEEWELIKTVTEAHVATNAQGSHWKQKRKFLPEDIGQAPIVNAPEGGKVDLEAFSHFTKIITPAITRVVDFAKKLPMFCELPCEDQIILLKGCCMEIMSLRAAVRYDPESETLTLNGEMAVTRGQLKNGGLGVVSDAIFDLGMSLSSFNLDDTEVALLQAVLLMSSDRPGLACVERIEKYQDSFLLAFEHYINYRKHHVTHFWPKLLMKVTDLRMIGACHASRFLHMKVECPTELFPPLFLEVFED
Procedure, shortened: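 Compounds were tested as agonists in TR-UAS-bla-GripTite HEK 293 cells. After 18 hrs at 37 C, CCF4 substrate was added and fluorescence read after 2 hrs at room temperature.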

[19] = qHTS assay for small molecule antagonists of retinoid X receptor alpha signaling (AID 588546); conditions: HEK293T RXRa-UAS-bla, beta-lactamase ratio, antagonist mode; measured here: W530 green channel, cytotoxicity proxy;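 note: cells stimulated with 9-cis-retinoic acid as agonist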
Procedure, shortened: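 Beta-lactamase reporter inhibition, read as CCF4 fluorescence ratio (ex 405, em 460/530 nm) after 2 h at RT. HEK293T UAS-bla cells, 2500/well, were stimulated with 9-cis-RA at 500 or 100 nM final alongside test compound for 18 h at 37 C.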

C[C@H]1CCCC(=O)CCC/C=C/c2cc(O)cc(O)c2C(=O)O1
17.7%: max response [19]
inactive: Potency [1] | Potency [2] | Potency [3] | Potency [4] | Potency [5] | Potency [6] | Potency [7] | Potency [8] | Potency [9] | outcome [10] | outcome [14] | Potency [15] | Potency [17] | outcome [18]
active: Potency [11] 14.1 µM [inconclusive] | Potency [12] 0.01 µM | Potency [13] 44.7 µM
-13.4% and 26.9%: max response [16]
